These results are taken from PubChem BioAssay (NCI).

Each structure is given as a SMILES string. About 83,000 compounds went through this panel and 20% of them were active in at least one assay; those are over-represented in the sample as a whole.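 Percent growth is the endpoint: 0 to 100 indicates growth inhibition (40 means 60% inhibition), 0 means no net growth, and negative values indicate cell death.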 Values without a mark were called inactive. Calls of active or inactive are those of the source. How the source made its calls: active means growth percent below 10; inactive means the rest.

Common to all, as to assay: NCI-60 one-dose screen, 48 h (100 = growth as untreated, 0 = no growth, -100 = all killed)
What all share (settings): 10 µM unless noted

For assay [1], the system named is SK-MEL-2 melanoma.
Assay [2] deals with EKVX NSCLC.
Assay [3] deals with SN12C renal.
Assay [4] deals with UO-31 renal.
In assay [5] the test system is TK-10 renal.
Assay [6] concerns ACHN renal.
Assay [7] deals with CAKI-1 renal.
Assay [8] has as its system A498 renal.
Assay [9] relates to CCRF-CEM leukemia.
The subject of assay [10] is MOLT-4 leukemia.
Assay [11] relates to SR leukemia.
In assay [12] the test system is RPMI-8226 leukemia.
For assay [13], the system named is OVCAR-8 ovarian.
The test system of assay [14] is OVCAR-5 ovarian.
For assay [15], the system named is OVCAR-4 ovarian.
The test system of assay [16] is SK-OV-3 ovarian.
Assay [17] deals with IGROV1 ovarian.
For assay [18], the system named is OVCAR-3 ovarian.
In assay [19] the test system is HS 578T breast.
In assay [20] the test system is NCI/ADR-RES ovarian.

As to `Nc1c(C(=O)c2ccc(Cl)cc2)sc(Nc2ccccc2)c1-c1nc2ccccc2s1`, the growth in [1] was 38.5%; in [2], 59.9%; in assay [3], 82.6%; in assay [4], 19.3%; in assay [5] it was -13.3% (active); in assay [6], 26.2%. For the same molecule, the growth is 25.2% in [7]; 46.2% in assay [8]; 60.3% in assay [9]; 76.5% in assay [10]; 33.2% in assay [11]; 28.3% in assay [12]. The growth in [13] is 23%; in [14] it was 46.4%; in assay [15] it was -9.61% (active); in assay [16], -0.592% (active); in [17], 29.1%; in assay [18], 4.1% (active). Also, the results for the growth in assay [19] and in assay [20] were 32.4% and 18.8%, respectively.

With `O=C(Nc1ncc(Cc2ccc(Cl)cc2)s1)C1=NCCCCN1`, the growth is 110% in [1]; 106% in assay [2]; 106% in [3]; 84.3% in assay [4]; 108% in [5]; 109% in [6]. Also, the growth is 90.5% in [7]; 112% in assay [8]; 101% in [9]; 99.4% in assay [10]; 106% in assay [11]; 97% in [12]. In addition, the growth in assay [13] is 106%; in assay [14], 105%; in assay [15], 105%; in assay [16] it was 106%; in assay [17], 107%; in assay [18], 110%. The growth in [19] was 109%; in assay [20], 106%.

As to `C=C(C)[C@@H]1CC[C@]2(COC(=O)c3cccnc3)CC[C@]3(C)[C@H](CC[C@@H]4[C@@]5(C)CCCN(C(=O)c6cccnc6)C(C)(C)[C@@H]5CC[C@]43C)[C@@H]12`, the growth is 65.3% in [1]; 49.6% in assay [2]; 38.1% in [3]; 35.9% in [4]; 51.8% in assay [5]; 29.5% in assay [6]. Further, the growth in assay [7] is 32.6%; in assay [8], 46.7%; in [9], 24.9%; in assay [10] it was 23.6%; in assay [11] it was 11.3%; in [12], 14%. Besides, the growth in assay [13] is 26.9%; in assay [14], 53.9%; in assay [15] it was 37.6%; in assay [16] it was 53.1%; in [17], 42.8%; in assay [18], 32.9%. Also, the growth in [19] is 59%; in assay [20] it was 42.7%.

As to `Cc1cc2c(c(C)n1)CN(C(=O)Nc1nc(-c3cncs3)ccc1N)C2`, the growth is 81% in [1]; 97.3% in assay [2]; 105% in [3]; 92% in assay [4]; 62.7% in assay [5]; 106% in assay [6]. The growth was 76.8% in [7]; 96% in [8]; 107% in assay [9]; 107% in assay [10]; 95.3% in [11]; 93.7% in assay [12]. The growth in assay [13] was 92.3%; in assay [14] it was 103%; in assay [15], 96.7%; in assay [16], 89%; in assay [17], 92.6%; in assay [18] it was 103%. For the same molecule, the growth in [19] was 104%; in assay [20], 96.5%.

Regarding `Cc1ccc(-c2nnc(SCc3nc(N)nc(Nc4ccccc4F)n3)n2-c2ccccc2)cc1`, the growth in [1] was 95.4%; in assay [2], 94.2%; in assay [3], 95.6%; in assay [4] it was 70.4%; in [5], 100%; in assay [6], 92%. The growth in assay [7] was 85.2%; in [8], 55.3%; in [9] it was 90.2%; in assay [10], 70.2%; in assay [11], 92.4%; in assay [12] it was 83.7%. The growth in assay [13] was 88%; in [14] it was 95.9%; in [15] it was 86.7%; in [16] it was 102%; in [17] it was 81.4%; in assay [18] it was 102%. Moreover, the growth in [19] is 87.1%; in assay [20], 98.2%.

With `CO[C@H]1CC(c2ccc[nH]2)=N[C@]12O[C@@H](C)C[C@@H]1CCCCCCCc3ccc([nH]3)[C@H]12`, the growth in assay [1] is -16.2% (active); in assay [2], 29.4%; in assay [3], 33.6%; in assay [4], -15.6% (active); in [5] it was 15%; in assay [6] it was 8.05% (active). Moreover, the growth in assay [7] is 9.32% (active); in assay [8], 57.4%; in assay [9] it was 22.7%; in [10], 20.6%; in [11], 9.34% (active); in [12], -1.79% (active). For the same molecule, the growth in assay [13] was 14.8%; in assay [14], 29.7%; in [15], 29.2%; in assay [16], 30%; in assay [17] it was 28.9%; in assay [18], 29.2%. The growth in assay [19] is 29.2%; in assay [20], 17.1%.

Take `CCOC(=O)/C=C1\S/C(=N\Nc2cc(=O)[nH]c3ccc(OC)cc23)N(c2ccccc2)C1=O`: the growth in assay [1] is 106%; in assay [2] it was 106%; in [3], 96.8%; in assay [4] it was 82.4%; in [5] it was 117%; in assay [6] it was 96.8%. For the same molecule, the growth in [7] was 88.5%; in [8], 112%; in [9], 65.1%; in assay [10], 95.4%; in assay [11], 50.4%; in assay [12] it was 87.2%. Further, the growth was 98.7% in assay [13]; 106% in assay [14]; 82.7% in assay [15]; 104% in assay [16]; 92.2% in assay [17]; 95.8% in assay [18]. The figures for the growth in [19] and in assay [20] were 103% and 104%, respectively.

`Cc1ccc(OCCOCCOCCOCCOc2ccc(C)n(O)c2=S)c(=S)n1O`: the growth in assay [1] was 12.1%; in assay [2], 17.3%; in assay [3], 13.1%; in [4] it was -1.11% (active); in assay [5], 33.3%; in assay [6] it was 12.7%. For the same molecule, the growth in assay [7] is 8.11% (active); in [8], 29.6%; in assay [9], 1.1% (active); in [10] it was 6.72% (active); in assay [11], 6.36% (active); in assay [12], 13.4%. Moreover, the growth is 9.37% (active) in assay [13]; 39.1% in assay [14]; 24.4% in [15]; 0.0112% (active) in assay [16]; 30.9% in assay [17]; 25% in assay [18]. Also, the growth in assay [19] was 44%; in assay [20], 1.43% (active).

Turning to `CN1CCN(c2ccc(Nc3ncc4[nH]c(=O)n(Cc5ccccc5N)c4n3)cc2)CC1`, the growth in assay [1] was 104%; in assay [2], 102%; in assay [3] it was 86.5%; in [4], 62.5%; in assay [5], 86.4%; in assay [6] it was 89.9%. In addition, the growth was 66.4% in assay [7]; 66.4% in assay [8]; 96.4% in assay [9]; 93.4% in [10]; 91% in [11]; 105% in assay [12]. Moreover, the growth is 98.4% in assay [13]; 79.1% in [14]; 93.6% in assay [15]; 81.3% in [16]; 77.6% in assay [17]; 102% in [18]. For the same molecule, the growth in [19] is 69.8%; in assay [20] it was 102%.

For `N#C/C(=C/C=C/c1ccccc1)S(=O)c1ccccc1` (stereo not given), the growth is -15.9% (active) in assay [1]; -6.51% (active) in [2]; -52.5% (active) in assay [3]; -63.4% (active) in assay [4]; -89.8% (active) in assay [5]; -74.4% (active) in [6]. The growth in assay [7] is -25.6% (active); in assay [8], -68.4% (active); in [9], -5.68% (active); in assay [10] it was -1.2% (active); in [11], 3.12% (active); in [12] it was -8.55% (active). The growth in [13] is 14.1%; in [14] it was -55.4% (active); in assay [15], 18.6%; in [16] it was 32.3%; in assay [17], 1.27% (active); in assay [18] it was -82.2% (active). In addition, the growth in [19] was 15.8%; in assay [20] it was 11.9%.

Consider `CC(=O)c1c(/C=C/c2ccc(C)cc2)c2ccccc2[nH]c1=O`, for which the growth in [1] was 107%; in assay [2] it was 95.1%; in [3], 83.2%; in assay [4], 49.6%; in assay [5] it was 106%; in assay [6], 91%. In addition, the growth was 67.6% in assay [7]; 81.2% in [8]; 105% in assay [9]; 87.1% in [10]; 99.5% in assay [11]; 91.5% in [12]. In addition, the growth in [13] is 86.8%; in assay [14], 100%; in assay [15], 88.9%; in [16], 90.2%; in assay [17] it was 57.4%; in [18], 92.5%. Further, the growth was 85.9% in assay [19] and 85.8% in assay [20].

Consider `CC1(C)C2=C(C(=O)N1Cc1ccccc1)C(c1ccco1)N(C(=O)C1CCC1)CCN2` (stereo not given), for which the growth in assay [1] is 94.3%; in [2] it was 97.4%; in [3] it was 93.4%; in assay [4], 90.5%; in [5], 93.9%; in [6], 111%. In addition, the growth is 91.9% in assay [7]; 113% in assay [8]; 105% in assay [9]; 102% in assay [10]; 94.9% in [11]; 106% in [12]. Further, the growth was 115% in assay [13]; 95.6% in [14]; 97.1% in assay [15]; 103% in assay [16]; 103% in [17]; 107% in assay [18]. Further, the growth was 121% in [19] and 100% in [20].

On to `COc1ccc(C2CC(=O)Oc3c(OC)c4c(c(OC)c32)OCO4)cc1` (stereo not given), for which the growth in assay [1] is 101%; in assay [2] it was 101%; in assay [3] it was 98%; in assay [4] it was 84.7%; in assay [5] it was 96.4%; in assay [6], 103%. In addition, the growth in assay [7] is 96.8%; in assay [8], 88.7%; in [9], 88.9%; in assay [10], 96.3%; in [11], 61.8%; in [12], 89.4%. Further, the growth is 98.2% in [13]; 92.2% in assay [14]; 106% in assay [15]; 92% in [16]; 92.7% in assay [17]; 109% in assay [18]. Besides, the growth in [19] was 93.7%; in assay [20] it was 92.4%.
